Each structure is given as a SMILES string. Values joined by “and” are separate entries in the source; they are usually repeats but may differ in a detail not shown here. Equal values may be shown once. Among all 130,000 compounds or so, about 1,200 (0.92%) were called active. About 3% were inconclusive and are not listed. The sample holds actives, similar compounds and a random draw of the others, so the mix is not that of the screen. Values without a mark were called inactive. Calls come from the whole dose curve; as a rule, active = well fitted cell-killing curve with a large enough effect; inconclusive = small, poorly fitted or top-dose-only effect; inactive = no such curve, though single readings can be large or run the other way.

This is an account of results in PubChem BioAssay AID924 (National Center for Advancing Translational Sciences (NCATS), 2007).
Potency is the fitted concentration of half-maximal effect.

A short description of this experiment: qHTS Screen for Compounds that Selectively Target Cancer Cells with p53 Mutations: Cytotoxicity of p53ts Cells at the Permissive Temperature.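 For activity change, negative = cytotoxicity: 0% = DMSO and -100% = full killing by reference compound.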 Note: nearly all actives have a fitted effect of over 55% in size. The settings on record: H1299-p53A138V at 32C, ATP luminescence viability, 24 h; series mostly up to 46.1 µM; activity change, negative = cytotoxicity: at the top concentration. An excerpt:
NIH Chemical Genomics Center [NCGC] NIH Molecular Libraries Screening Centers Network [MLSCN] MLSCN Grant: 1 X01 MH079844-01 Assay Submitter (PI): Dr. SUN, YI, University of Michigan NCGC Assay Overview: Synthetic Lethal Screen for Compounds to Kill Cancer Cells with p53 Mutation. Tumor suppressor gene p53 serves as a major cellular barrier against tumorigenesis. […] The goal of this screening is to identify small molecule probes that selectively kill cancer cells with mutations in p53. This screening was carried out using two lines of H1299 lung cancer cells. The H1299-p53 A138V line express a temperature sensitive p53 mutant (p53ts) in which the mutant p53 protein (A138V) is in the mutant confirmation when grown at 39C (the nonpermissive temperature) and in the wild type conformation when grown at 32C (the permissive temperature). A H1299-neo line (p53 null) grown at both 39C and 32C were used as counter-screens to filter out false positive associated with temperature shifting. The small molecular compounds that selectively target mutant p53-containing cancer cells were selected as candidate probes for further study. A cytotoxicity assay based on the measurement of ATP contents in cells was used in this screen. Concentration-responses of all the compounds in the library collection were determined in qHTS using the cell lines and temperature conditions as above.
NCGC Assay Protocol Summary: Both the H1299-p53A138V and H1299-neo cell lines were provided by Dr.Yi Sun, a PI at the University Michigan. The cells were maintained and cultured at 37C. The resuspended frozen cells were used to plate the cells in the 1536-well assay plates at a density of 600 cells per well in 5 ul medium. The assay plates with the cells were incubated at 37C for 16 to 30 hours before the experiments. The library compounds in DMSO solution were added to the cells in assay plates and incubated 24 hours at 39C (for mutant p53 conformation) or 32C (for normal p53 conformation as control). An ATP_lite assay kit (PerkinElmer) was used to determine the cell viability. Tomaxifen (100uM) was used as the positive control for cell killing. Data were normalized to the controls for basal activity (DMSO only) and 100% killing (100uM tamoxifen). AC50 values were determined from concentration-response data modeled with the standard Hill equation. P53 assay protocol: 1. Reagent; 5 uL H1299-p53A138V or H1299-neo cell cells/well 2. Time; overnight; 37C incubation 3. Compounds; 23 nL; 5.9 nM to 46 uM 4. Controls; 23 nL; Tamoxifen 100 uM 5. Time; 24 hr; 37C incubation 6. Reagent; 3 uL; ATP_Lite reagent 7. Time; 20 min; Room Temperature 8. Detection; Luminescence; Viewlux plate reader Keywords: p53, synthetic lethal, cancer, cell viability, cytotoxicity, H1299 cell line, luminescence, MLSMR, MLSCN, NIH Roadmap, qHTS, NCGC
In general terms: In qHTS, concentration-response curves come from the screen itself.
With `COC(=O)c1sc(NC(=O)c2ccc(OC)cc2OC)nc1C`, the Potency is 0.398 µM (active). Consider `COc1ccc(/C=C/NC(=O)Cc2ccc(OC)c(OC)c2)cc1`, for which the activity change, negative = cytotoxicity was -5.23% [at 9.22 µM] and 5.05% [at 9.22 µM].

As to `Cc1csc(-c2nc3ccccc3n2C)n1`, the Potency was 15.8 µM (active).

Take `Cc1ccc(NC(=O)CSc2nc3c([nH]c4ccccc43)c(=O)n2-c2ccccc2)c(C)c1`: the “activity change, negative = cytotoxicity” value is -0.407%. Take `CC(=O)c1cccc(Nc2ccc3cc(S(=O)(=O)N4CCC(C)CC4)ccc3n2)c1`: the “activity change, negative = cytotoxicity” value was 19.8%. For `C/C(=C\C(=O)c1ccccc1)Nc1cccc(O)c1`, the Potency is 10 µM (active). As to `COc1cccc(N2CC(NC(=O)/C=C\c3ccccc3)CC2=O)c1` (stereo not drawn), the “activity change, negative = cytotoxicity” value is -6.84%. Same read-out and setting: next, `Cc1[nH]c2ccccc2c1C(c1ccccc1)c1cccs1` (stereo not drawn): 3.42%.

For the compound `c1coc(-c2nc3nc4ccccc4n3nc2-c2ccco2)c1`, the “activity change, negative = cytotoxicity” value is -9.48%. The same measure, in the same setting: next, `CCC(=O)N1c2ccccc2CC1C(=O)N1CCN(c2cccc(OC)c2)CC1` (stereo not drawn): 1.92%; `CCn1c(C)c(C)c2cc(C(=O)N3CCN(c4cccc(C)c4C)CC3)ccc21`: -5.04%. For the compound `CC(C)c1nc(-c2ccccn2)no1`, the “activity change, negative = cytotoxicity” value was 4.68%.

`CSc1oc(-c2cccs2)nc1S(=O)(=O)c1ccc(Br)cc1`: the “activity change, negative = cytotoxicity” value is 14.3%. Regarding `CCc1ccc2oc(-c3ccc(NC(=O)c4cc5ccccc5o4)cc3)nc2c1`, the “activity change, negative = cytotoxicity” value was -9.08%.

As for `CCc1ccc(CNC(=O)c2cc3cc4ccc(OC)cc4nc3o2)cc1`, the “activity change, negative = cytotoxicity” value was 3.47%. On the same count and under the same terms, next, `COC(=O)c1ccccc1NC(=O)Cn1c(=O)cc(C)c2c(C)nn(-c3cccc(Cl)c3C)c21`: 1.69%. For `Cn1c(-c2ccco2)nc2cc3ccccc3cc21`, the Potency was 1.26 µM (active). `O=C(O)c1ccc(NC(=O)c2cccs2)cc1`: the “activity change, negative = cytotoxicity” value is -6.14%. Turning to `CCOc1ccc(N(Cc2ccccc2)C(=O)c2nc(S(C)(=O)=O)ncc2Cl)cc1`, the Potency is 12.6 µM (active).

As to `CCOc1ccc(N(Cc2ccccc2)C(=O)c2nc(SCC)ncc2Cl)cc1`, the “activity change, negative = cytotoxicity” value was 4.15%. As to `COc1ccc(-c2cc(-c3nc(-c4cc(OC)c(OC)c(OC)c4)no3)[nH]n2)c(OC)c1`, the “activity change, negative = cytotoxicity” value is -4.57%. Take `CCc1ccc(NC(=O)c2cc(S(=O)(=O)N3CCCC(C)C3)cn2C)cc1` (stereo not drawn): the “activity change, negative = cytotoxicity” value is -1.68%.

As for `CCSc1ncc(Cl)c(C(=O)Nc2cc(C)ccc2C)n1`, the “activity change, negative = cytotoxicity” value is 12.7%. As for `Cc1nn(CC(=O)NCCc2ccccc2)c(=O)c2c1sc1ccccc12`, the “activity change, negative = cytotoxicity” value was 18.9%. Still for that read-out and setting: next, `COc1ccc(OCC(=O)Nc2cccc(C(=O)OCc3cc(=O)n4nc(C)sc4n3)c2)cc1`: -8.09%; `CCOc1cc(C(=O)Nc2ncccn2)cc(OCC)c1OCC`: -3.26%. As to `c1c2c(cc3sc(N4CCCCC4)nc13)OCCO2`, the Potency was 1.26 µM (active). Consider `CCOc1cc(C2c3c(-c4ccc(Br)cc4)n[nH]c3C(=O)N2c2ccc(Cl)cc2)ccc1O` (stereo not drawn), for which the “activity change, negative = cytotoxicity” value is 14.7%. Still for that read-out and setting: next, `CCOc1ccc(C(=O)/C=C/c2cn(CC(O)CN3CCCCCC3)c3ccccc23)cc1` (stereo not drawn): -24.6%; `COc1ccccc1NC(=O)C(=O)c1cc(C)n(-c2ccccc2F)c1C`: 1.04%. Consider `CCOc1ccc(NC(=O)CN(Cc2ccccc2)S(=O)(=O)c2ccc(Cl)cc2)cc1`, for which the “activity change, negative = cytotoxicity” value is -9.94%.

Turning to `COc1ccc(C(=O)Nc2nncs2)c(OC)c1`, the “activity change, negative = cytotoxicity” value was -22%. On to `CC(C)c1ccc(-c2nn[nH]n2)cc1`, for which the Potency was 12.6 µM (active). `CN(c1nc2ccccc2n2c(-c3ccco3)nnc12)S(=O)(=O)c1ccccc1`: the “activity change, negative = cytotoxicity” value was 6.38%. `Cc1ccccc1N1CC(c2nc3ccccc3[nH]2)CC1=O` (stereo not drawn): the “activity change, negative = cytotoxicity” value was 8.66%. As to `CC(=O)c1cccc(NC(=O)c2nc(-c3ccccc3)n(-c3cccc(C)c3)n2)c1`, the “activity change, negative = cytotoxicity” value is 4.4%. As to `CCN(CC)S(=O)(=O)c1cc(C(=O)Nc2ccccn2)ccc1C`, the Potency is 10 µM (active).

For `O=C(Nc1ccc(NC(=O)c2cccs2)cn1)c1ccco1`, the Potency was 6.31 µM (active). Turning to `CCN1CCC(N(Cc2ccc(F)cc2)C(=O)Nc2cc(C)ccc2C)CC1`, the “activity change, negative = cytotoxicity” value is -2.24%. On the same count and under the same terms, in the case of `CCn1c(CN2CCC(C)CC2)nc2cc(NC(=O)c3ccccc3[N+](=O)[O-])ccc21` it was 2.93%. Consider `O=C(Nc1ccccc1Cl)N1CCC(CN2CCCCC2)CC1`, for which the “activity change, negative = cytotoxicity” value was 8%.

As to `COC(=O)c1ccc2c(=O)n(CC3CCCO3)c(=S)[nH]c2c1` (stereo not drawn), the “activity change, negative = cytotoxicity” value was 6.83%.

For the compound `CCC(C(=O)Nc1cccc(-c2nc3cccnc3s2)c1C)c1ccccc1` (stereo not drawn), the “activity change, negative = cytotoxicity” value was -4.21%. For `CN1C(=O)c2ccccc2Sc2ccc(NC(=O)Cc3ccc(Cl)cc3)cc21`, the “activity change, negative = cytotoxicity” value was 32.9%. Still for that read-out and setting: next, `Cc1ccsc1C(=O)OCC(=O)c1cc2ccccc2o1`: -15.9%; `c1ccc(-c2nc(NCc3ccco3)c3ccccc3n2)cc1`: 1.53%; `c1csc(-c2nc(-c3ccncc3)no2)c1`: -13.7%. As to `CC(C)S(=O)(=O)c1oc(-c2ccc(F)cc2)nc1S(=O)(=O)c1ccc(F)cc1`, the Potency is 5.01 µM (active).

Regarding `O=C(CCc1nc(CN2CCN(S(=O)(=O)c3ccc(F)cc3)CC2)no1)N1CCCCC1`, the “activity change, negative = cytotoxicity” value was 2.7%.

Consider `COc1ccc(-c2nc3sc(CCNS(=O)(=O)c4ccc(F)c(C)c4)c(C)n3n2)cc1`, for which the “activity change, negative = cytotoxicity” value was -7.31%. The same measure, in the same setting: in the case of `CCOC(=O)c1ccc(NC(=O)c2nc(SCc3ccc(F)cc3)ncc2Cl)cc1` it was -4.24%; in that of `O=C(CCSCc1ccccc1F)N1CCN(c2ccc(Cl)cc2)CC1`, -8.82%. `O=C(Nc1nc2c(s1)CCCC2)c1ccccc1F`: the Potency was 7.94 µM (active).

Turning to `COc1cccc(CNC(=O)CSc2c3c(nc4cc(Cl)ccc24)CCCC3)c1`, the “activity change, negative = cytotoxicity” value is 5.88%. `COc1ccc(-c2noc(CSc3nnc(-c4ccccc4)n3-c3ccc(F)cc3)n2)c(OC)c1`: the “activity change, negative = cytotoxicity” value is 24.7%. Still for that read-out and setting: next, `NC(=O)c1ccccc1NC(=O)c1ccccc1F`: -1.7%; `Cc1ccc2oc(C(=O)Nc3ccc(S(=O)(=O)N4CCCCCC4)cc3)cc(=O)c2c1`: -1.14%.

With `Cc1cc(C)c2c(n1)nn1c(N3CCOCC3)cc(C)nc21`, the “activity change, negative = cytotoxicity” value was 10.3%. Take `Cc1c(NC(=O)C(C)(C)C)cccc1-c1nc2ccccc2s1`: the Potency is 12.6 µM (active). As for `CCc1ccc2oc(-c3ccc(C)c(NC(=O)/C=C/c4ccco4)c3)nc2c1`, the “activity change, negative = cytotoxicity” value was -25.8%. On the same count and under the same terms, in the case of `Cc1sc2ncn(CC(=O)N3CCN(c4ccc(F)cc4)CC3)c(=O)c2c1S(=O)(=O)N1CCN(c2ncccn2)CC1` it was 20.4%. On the same count and under the same terms, in the case of `COc1ccc(S(=O)(=O)NCC(c2ccc(N(C)C)cc2)N2CCc3ccccc32)cc1OC` (stereo not drawn) it was -1.28%; in that of `Cc1nn(CC(=O)N2CCN(c3cccc(C(F)(F)F)c3)CC2)c(=O)c2cc3sccc3n12`, -3.21%.
